Results taken from PubChem BioAssay (EPA / NIEHS).
Inconclusive results are not listed. Active and inactive are the calls of the source. Rule for the calls, unless noted: active = hit-call score of the fitted dose curve at least 0.9, where 1 is the maximum; inactive = score below 0.9.

Legend:
[1] = BSK_BT_PBMCCytotoxicity: PBMC Cytotoxicity Assessment in the BioMAP Diversity Plus: BT Assay (AID 2284225); conditions: primary human B cells with PBMC;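 note: PBMC viability measured by Alamar Blue dye reduction fluorescence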
In short: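 Viability by Alamar Blue reduction (6 h, ex/em 546/580 nm) after 90 h culture of SEB/TSST-1-activated PBMC (20 ng/mL each) given compound 1 h before activation. DMSO served as baseline for curve fitting.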

[2] = read-out: Secreted IgG (sIgG), gene 3500; test: BSK_BT_sIgG: BioMAP Diversity Plus: BT Assay for Secreted IgG (sIgG) Biomarker Activity (AID 2284226); conditions: primary human B cells with PBMC
In short: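 ELISA quantitation of secreted IgG from human B cells co-cultured with PBMC, sampled 24 h post-dosing. Values fitted relative to DMSO vehicle as baseline, positive fitting direction.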

[3] = read-out: Interleukin 6 (IL6), IL6 (gene 3569); test: BSK_BT_xIL6: BioMAP Diversity Plus: BT Assay for Interleukin 6 (IL6) Biomarker Activity (AID 2284228); conditions: primary human B cells with PBMC
In short: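 B cells and peripheral blood mononuclear cells (human primary co-culture) were dosed with chemical, and after 24 h IL-6 released into the medium was measured by Luminex xMAP. Responses were analysed as gain of signal over DMSO control.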

[4] = read-out: Interleukin 17A (IL17A), IL17A (gene 3605); test: BSK_BT_xIL17A: BioMAP Diversity Plus: BT Assay for Interleukin 17A (IL17A) Biomarker Activity (AID 2284229); conditions: primary human B cells with PBMC
In short: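 Secreted IL-17A was the measured endpoint, read by Luminex xMAP multiplex in supernatants of a human B cell/PBMC co-culture harvested 24 h after chemical dosing. Signal increase relative to DMSO defined activity.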

[5] = read-out: Tumor necrosis factor (Homo sapiens) (UniProt P01375); test: BSK_BT_xTNFa: BioMAP Diversity Plus: BT Assay for Tumor necrosis factor alpha (TNF-alpha) Biomarker Activity (AID 2284230); conditions: primary human B cells with PBMC
In short: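 Endpoint derived in the positive direction versus DMSO vehicle. Cells: B cells together with PBMC, exposed 24 h before TNF-alpha in the medium was read on the Luminex xMAP platform.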

[6] = read-out: Vascular cell adhesion molecule 1 (VCAM1), VCAM1 (gene 7412); test: BSK_MyoF_VCAM1: BioMAP Diversity Plus: MyoF Assay for Vascular cell adhesion molecule 1 (VCAM1) Biomarker Activity (AID 2284231); conditions: primary human lung fibroblasts
In short: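 ELISA read-out of VCAM-1 on human lung fibroblasts 24 h after chemical treatment, with positive-direction curve fitting relative to DMSO controls. Parallel cultures were stained with sulforhodamine B for total protein to flag overt cytotoxicity.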

[7] = CCTE_Mundy_HCI_Cortical_Synap_Neur_Matur_NeuriteCount: CCTE's Synaptogenesis and Neurite Maturation Assay in rat cortical cells for Neurite Count, Mundy Lab (AID 2284222);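 note: exposure from day 7 to day 12 in vitro with readout at day 12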
In short: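 In this multiplexed morphology readout, rat primary cortical neurons are fixed at DIV 12 following dosing at DIV 7 and stained for MAP2, synaptophysin and nuclei. High-content image analysis yields neurite count.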

[8] = CCTE_Mundy_HCI_Cortical_Synap_Neur_Matur_CellBodySpotCount: CCTE's Synaptogenesis and Neurite Maturation Assay in rat cortical cells for Cell Body Spot Count, Mundy Lab (AID 2284223)
In short: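 Rat cortical neurons; AraC @ DIV 5; dose + media change DIV 7; fix DIV 12; anti-MAP2/anti-synaptophysin IF, Hoechst; HCI count of soma synaptophysin puncta/neuron; DMSO = negative control.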

[9] = TAMU_HCS_1.5hr_SingleDonor1434_Cytotoxicity: Cytotoxicity Assessment using High-content Screening (HCS) Fluorescent Imaging for the Texas A&M University (TAMU) 1.5-hr Human Induced Pluripotent Stem Cell (iPSC)-derived Cardiotoxicity Assay (AID 2284234; active = hit-call score of the fitted dose curve at least 0.9, where 1 is the maximum)
In short: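 Nuclear counts from Hoechst 33342 imaging define cytotoxicity here, with EC10 (10% cell-count loss relative to DMSO) as point of departure. iPSC cardiomyocytes received 0.2-100 uM test chemical in 0.5% DMSO for 1.5 h at 37 C.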

[10] = CCTE_Mundy_HCI_hNP1_Pro_ResponderAvgInten: CCTE's Proliferation Assay in human neuroprogenitor cells, Mundy Lab (AID 2284224; active = hit-call score of the fitted dose curve at least 0.9, where 1 is the maximum;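 note: human neural progenitor cells hNP1 derived from WA09 embryonic stem cells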)
In short: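 Proliferation read as average intensity of BrdU-positive cells, imaged at 26.25 h post-dosing: chemical exposure started after 40–44 h culture, BrdU during final 4 h, paraformaldehyde fixation. Positive-direction fit relative to DMSO.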

Measured: AC50

Tumor necrosis factor (Homo sapiens), sequence (P01375 whole entry, looked up): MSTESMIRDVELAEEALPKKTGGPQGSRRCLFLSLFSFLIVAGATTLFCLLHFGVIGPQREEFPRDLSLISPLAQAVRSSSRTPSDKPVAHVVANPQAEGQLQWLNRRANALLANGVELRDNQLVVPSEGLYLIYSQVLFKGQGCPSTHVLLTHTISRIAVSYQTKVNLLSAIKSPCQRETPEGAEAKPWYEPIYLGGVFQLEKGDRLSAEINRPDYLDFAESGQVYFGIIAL

CC(C)c1ccc(C(C)C)cc1
inactive: [1] | [2] | [3] | [4] | [5] | [6]

O=C(O)c1cn(C2CC2)c2cc(N3CCNCC3)c(F)cc2c1=O
inactive: [1] | [2] | [3] | [4] | [5] | [6]

CN(CCOc1ccc(CC2SC(=O)NC2=O)cc1)c1ccccn1 (centres undefined)
inactive: [1] | [2] | [3] | [4] | [5]
active: [6] 3.97 µM

Cc1ccc2n[nH]nc2c1
inactive: [1] | [2] | [3] | [4] | [5] | [6]

O=P(c1ccccc1)(c1ccccc1)c1ccccc1
inactive: [1] | [2] | [3] | [4] | [5] | [6]

CNC[C@H](O)c1cccc(O)c1
inactive: [1] | [2] | [3] | [4] | [5] | [6]

CCn1c2ccccc2c2cc(N)ccc21
inactive: [1] | [4] | [5] | [6]
active: [2] 15.4 µM | [3] 11.6 µM

BrC1CCC(Br)C(Br)CCC(Br)C(Br)CCC1Br (centres undefined)
inactive: [3] | [6]
active: [1] 32.4 µM | [2] 9.16 µM | [4] 17.4 µM | [5] 28.2 µM

CC1COc2ccccc2N1C(=O)C(Cl)Cl (centres undefined)
inactive: [3] | [4] | [5]
active: [1] 12.4 µM | [2] 20 µM | [6] 20 µM

CCCCC(CC)COC(=O)/C=C\C(=O)OCC(CC)CCCC (centres undefined)
active: [1] 36.1 µM | [2] 7.47 µM | [3] 11.2 µM
inactive: [4] | [5] | [6]

Cc1ccc(Nc2ccc(O)c3c2C(=O)c2ccccc2C3=O)cc1
inactive: [1] | [2] | [3] | [4] | [5] | [6]

Cc1ccc(O)c(C(C)(C)C)c1
inactive: [1] | [2] | [3] | [4] | [5]
active: [6] 34.4 µM

Nc1cc([N+](=O)[O-])ccc1Cl
inactive: [1] | [2] | [3] | [4] | [5] | [6]

CCCCCCCCC=O
inactive: [1] | [2] | [3] | [4] | [5] | [6]

O=[N+]([O-])c1cc(C(F)(F)F)ccc1Cl
inactive: [1] | [2] | [3] | [4] | [5] | [6]

CCCCCCCCCC=O
active: [2] 20 µM
inactive: [1] | [3] | [4] | [5] | [6]

C=C[Si](OCC)(OCC)OCC
inactive: [1] | [2] | [3] | [4] | [5] | [6]

O=C=NC1CCC(CC2CCC(N=C=O)CC2)CC1 (centres undefined)
inactive: [1] | [3] | [4] | [5] | [6]
active: [2] 31 µM

O=C(O)C[C@H](O)C[C@H](O)/C=C/c1c(C2CC2)nc2ccccc2c1-c1ccc(F)cc1
active: [2] 0.122 µM | [4] 2.42 µM | [5] 3 µM
inactive: [1] | [3] | [6]

O=C1CCCCCCCCCCCCCCO1
active: [1] 36.8 µM | [2] 23.4 µM | [3] 30.4 µM | [4] 25.2 µM | [5] 35.8 µM | [6] 20 µM

CC(C)(COC(=O)c1ccccc1)COC(=O)c1ccccc1
inactive: [1] | [3] | [4] | [5] | [6]
active: [2] 29.9 µM

CN(C)C(=N)N=C(N)N
inactive: [7] | [8]

CC(=O)/C=C/C1=C(C)CCCC1(C)C
inactive: [1] | [2] | [3] | [4] | [5] | [6]

COC(=O)c1ccc(C)cc1
inactive: [1] | [2] | [3] | [4] | [5] | [6]

CCCCCCCCCCCCCCCCCC(=O)OCC(CC)CCCC (centres undefined)
inactive: [1] | [2] | [3] | [4] | [5] | [6]

CC(C)Oc1ccccc1O
inactive: [1] | [2] | [3] | [4] | [5] | [6]

O=C1OC2(c3cc(Br)c(O)c(Br)c3Oc3c2cc(Br)c(O)c3Br)c2c(Cl)c(Cl)c(Cl)c(Cl)c21
inactive: [1] | [2]
active: [3] 8.52 µM | [4] 9.94 µM | [5] 13.2 µM | [6] 5.03 µM

CC1CCC(C(C)CS)CC1S (centres undefined)
inactive: [1] | [2] | [3] | [4] | [5]
active: [6] 8.17 µM

CCCCC(CC)COCCC#N (centres undefined)
inactive: [1] | [2] | [3] | [4] | [5] | [6]

C#C[C@]1(O)CC[C@H]2[C@@H]3CCC4=Cc5oncc5C[C@]4(C)[C@H]3CC[C@@]21C
inactive: [1] | [3]
active: [2] 14.3 µM | [4] 24.4 µM | [5] 33.7 µM | [6] 20 µM

CC(=O)O[C@]1(C(C)=O)CC[C@H]2[C@@H]3C[C@H](C)C4=CC(=O)CC[C@]4(C)[C@H]3CC[C@@]21C
active: [2] 14.4 µM
inactive: [1] | [3] | [4] | [5] | [6]

CC(=O)Nc1ccccc1O
inactive: [1] | [2] | [3] | [4] | [5] | [6]

CCCCC/C=C/C=C/C=O
active: [1] 20 µM | [2] 29 µM | [3] 27.4 µM | [4] 20 µM | [5] 35.7 µM | [6] 34.9 µM

c1ccc2sc(SN(C3CCCCC3)C3CCCCC3)nc2c1
inactive: [1] | [2] | [3] | [4] | [5] | [6]

c1ccc2c(c1)c1cccc3ccc4cccc2c4c31
inactive: [1] | [4] | [5] | [6] | [9]
active: [2] 20 µM | [3] 2.63 µM

N#Cc1ccc(CC(=NNC(=O)Nc2ccc(OC(F)(F)F)cc2)c2cccc(C(F)(F)F)c2)cc1
active: [2] 9.95 µM
not listed: [9]
inactive: all other assays above

O=C(O)c1cn(-c2ccc(F)cc2)c2cc(N3CCNCC3)c(F)cc2c1=O
inactive: [1] | [2] | [3] | [4] | [5] | [6]

C=C(C)C(=O)O[C@H]1C[C@@H]2CC[C@@]1(C)C2(C)C
active: [6] 33.6 µM
inactive: [1] | [2] | [3] | [4] | [5]

CCc1c(C)cc(N)c(CC)c1N
inactive: [1] | [2] | [3] | [4] | [5] | [6]
